Experimental data as given in PubChem BioAssay AID1159580 (chemical genetic matrix, 2015).
“And” between values parts separate entries of the source, which are not always exact repeats. Identical values can stand only once. Out of some 5,500 compounds screened, about 2,000 (36%) were called active. Another 18% or so got no clear call; they are omitted. Cut-off read from the data, not from the text of the source: active = normalized growth mostly below about 0.91 (no sharp cut-off); inconclusive = no clear call, values can overlap the other calls; inactive = mostly above about 0.92. Some of the results follow.

Assay: chemical genetic growth profiling, strain panel (AID 1159580);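 note: tested at 20 µM; growth read once vehicle control cultures reached saturation at 30 °C; 1 = growth at the plate median or of vehicle wells; lower values mean less growth of the strain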
Details: S. cerevisiae deletion strains, growth OD

Measured: normalized growth

CN=C(NC#N)NCCSCc1nc[nH]c1C
inactive: locus YAL013W, strain DEP1, hits give low values 0.997 | locus YAL021C, strain ccr4, hits give low values 1 | locus YAL026C, strain drs2, hits give low values 0.997 | locus YAL030W, strain snc1, hits give low values 0.998 | locus YAL040C, strain CLN3, hits give low values 1.01 | locus YBL061C, strain skt5, hits give low values 0.991 | locus YBR009C, strain hhf1, hits give low values 0.998 | locus YBR021W, strain FUR4, hits give low values 0.993 | locus YBR023C, strain chs3, hits give low values 0.996 | locus YBR171W, strain sec66, hits give low values 0.996 | locus YBR229C, strain ROT2, hits give low values 0.969 | locus YBR231C, strain swc5, hits give low values 1 | locus YBR279W, strain paf1, hits give low values 0.996 | locus YCL011C, strain gbp2, hits give low values 0.993 | locus YCL016C, strain dcc1, hits give low values 0.989 | locus YCL029C, strain bik1, hits give low values 0.979 | locus YCL061C, strain MRC1, hits give low values 1 | locus YCL069W, strain vba3, hits give low values 1.01 | locus YCR088W, strain abp1, hits give low values 0.998 | locus YDL005C, strain med2, hits give low values 1.01 | locus YDL035C, strain GPR1, hits give low values 1.01 | locus YDL040C, strain nat1, hits give low values 1.01 | locus YDL074C, strain BRE1, hits give low values 1.01 | locus YDL101C, strain DUN1, hits give low values 0.984 | locus YDL134C, strain PPH21, hits give low values 1 | locus YDL185W, strain tfp1, hits give low values 0.977 | locus YDL192W, strain arf1, hits give low values 0.995 | locus YDR001C, strain nth1, hits give low values 1 | locus YDR069C, strain doa4, hits give low values 0.997 | locus YDR101C, strain arx1, hits give low values 0.992 | locus YDR137W, strain rgp1, hits give low values 1.01 | locus YDR150W, strain NUM1, hits give low values 1 | locus YDR159W, strain sac3, hits give low values 0.997 | locus YDR162C, strain NBP2, hits give low values 0.994 | locus YDR195W, strain ref2 0.976 | locus YDR297W, strain sur2, hits give low values 0.997 | locus YDR318W, strain mcm21, hits give low values 0.999 | locus YDR334W, strain swr1, hits give low values 0.996 | locus YDR335W, strain msn5, hits give low values 1.01 | locus YDR363W, strain ESC2, hits give low values 0.998 | locus YDR388W, hits give low values 0.991 | locus YDR392W, strain spt3, hits give low values 0.905 | locus YDR502C, strain sam2, hits give low values 1.02 | locus YEL003W, strain gim4, hits give low values 1.01 | locus YEL037C, strain rad23, hits give low values 0.998 | locus YEL061C, strain CIN8 (second series), hits give low values 1 | locus YEL061C, strain CIN8, hits give low values 0.998 | locus YER002W, strain NOP16, hits give low values 1.02 | locus YER015W, strain faa2, hits give low values 1.01 | locus YER016W, strain bim1, hits give low values 1 | locus YER110C, hits give low values 0.975 | locus YER111C, strain swi4, hits give low values 0.993 | locus YER155C, strain BEM2 (second series), hits give low values 0.97 | locus YER155C, strain BEM2, hits give low values 0.99 | locus YER167W, strain BCK2, hits give low values 0.997 | locus YFR010W, strain ubp6, hits give low values 1 | locus YGL078C, strain dbp3, hits give low values 0.989 | locus YGL086W, strain mad1, hits give low values 1 | locus YGL167C, strain pmr1, hits give low values 0.995 | locus YGL173C, strain kem1, hits give low values 0.997 | locus YGL227W, strain vid30, hits give low values 0.991 | locus YGL240W, strain doc1, hits give low values 0.986 | locus YGL248W, strain PDE1, hits give low values 0.993 | locus YGL253W, strain hxk2, hits give low values 0.997 | locus YGR078C, strain PAC10, hits give low values 0.996 and 1.01 | locus YGR135W, strain pre9, hits give low values 0.992 | locus YGR229C, strain SMI1, hits give low values 0.996 | locus YGR252W, strain gcn5, hits give low values 1.1 | locus YHR013C, strain ard1, hits give low values 0.972 | locus YHR027C, strain rpn1, hits give low values 0.993 | locus YHR030C, strain SLT2, hits give low values 0.977 and 1.03 | locus YHR079C, strain IRE1 (second series), hits give low values 0.986 | locus YHR079C, strain IRE1, hits give low values 1.07 | locus YHR094C, strain hxt1, hits give low values 0.99 | locus YHR129C, strain ARP1, hits give low values 0.985 | locus YHR142W, strain chs7, hits give low values 0.998 | locus YHR200W, strain rpn10, hits give low values 0.99 | locus YIL066C, strain RNR3, hits give low values 0.998 | locus YIL073C, strain SPO22, hits give low values 1.01 | locus YIL125W, strain kgd1, hits give low values 0.992 | locus YIR030C, strain dcg1, hits give low values 0.991 | locus YJL092W, strain hpr5, hits give low values 0.994 | locus YJL095W, strain BCK1 (second series), hits give low values 0.996 | locus YJL095W, strain BCK1, hits give low values 0.952 and 1.02 | locus YJL115W, strain asf1, hits give low values 1 | locus YJL129C, strain trk1, hits give low values 1.01 | locus YJL134W, strain LCB3, hits give low values 0.996 | locus YJL154C, strain vps35, hits give low values 1.01 | locus YJL164C, strain tpk1, hits give low values 0.992 | locus YJL166W, strain qcr8, hits give low values 1 | locus YJL168C, strain set2, hits give low values 0.983 | locus YJL187C, strain SWE1 (second series), hits give low values 0.988 | locus YJL187C, strain SWE1, hits give low values 1 | locus YJR043C, strain POL32, hits give low values 0.98 | locus YJR066W, strain TOR1, hits give low values 0.997
